TrxR1 substrate: qHTS Assay for Substrates of Mammalian Selenoprotein Thioredoxin Reductase 1 (TrxR1): qHTS. Thioredoxin reductase 1, cytoplasmic (Rattus norvegicus), O89049. purified TrxR1 substrate turnover, NADPH consumption readout. Potency, µM (doses to about 114 µM), for inactives: top-dose activity change, negative = substrate turnover. 0.01% of 390,000 active; also: potency is read from the fitted curve at half-maximal effect; nearly all actives have a fitted effect of over 50% in size
Target sequence (O89049 whole entry, looked up): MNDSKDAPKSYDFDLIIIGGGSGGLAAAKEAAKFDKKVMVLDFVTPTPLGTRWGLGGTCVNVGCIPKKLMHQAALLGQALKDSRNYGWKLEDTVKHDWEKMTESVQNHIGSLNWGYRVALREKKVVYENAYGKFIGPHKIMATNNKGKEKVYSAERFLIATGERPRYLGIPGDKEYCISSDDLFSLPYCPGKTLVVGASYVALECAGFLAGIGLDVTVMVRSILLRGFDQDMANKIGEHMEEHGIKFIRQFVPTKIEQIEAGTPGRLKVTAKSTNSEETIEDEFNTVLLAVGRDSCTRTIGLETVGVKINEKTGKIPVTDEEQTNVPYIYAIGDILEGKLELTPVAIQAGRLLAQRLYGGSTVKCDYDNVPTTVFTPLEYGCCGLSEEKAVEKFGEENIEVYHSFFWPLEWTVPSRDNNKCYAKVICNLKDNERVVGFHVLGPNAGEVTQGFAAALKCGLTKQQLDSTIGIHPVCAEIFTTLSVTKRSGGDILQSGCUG
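Rat TrxR1, dispensed at 90 nM, was prereduced with 400 uM NADPH (final) for 5 min at ~22 deg C, then incubated with compound 15 min before 400 uM selenite. A first-read NADPH fluorescence drop versus no-compound background flagged substrates.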
rTrxR1 inhibitor: qHTS Assay for Inhibitors of Mammalian Selenoprotein Thioredoxin Reductase 1 (TrxR1): qHTS; Potency, µM (titrated, usually from 114 µM), without a hit: at the top dose activity change, negative = inhibition, usual class: inhibitors; recombinant rTrxR1, NADPH fluorescence consumption, selenite substrate; 1% of 390,000 active; Thioredoxin reductase 1, cytoplasmic (Rattus norvegicus), O89049; also: potency is read from the fitted curve at half-maximal effect; nearly all actives have a fitted effect of over 65% in size
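Rat TrxR1 (90 nM in the dispensed reagent) was pre-reduced with 400 uM NADPH for 5 min at room temperature, then incubated with compound for 15 min. After 400 uM selenite was added, NADPH fluorescence (Ex 340/Em 450 nm) was followed for 8 min.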
Gal4-VP16 FLuc: VP16 counterscreen qHTS for inhibitors of ROR gamma transcriptional activity; Drosophila S2 Gal4-VP16 UAS-luciferase, luminescence, 20 h; Potency, µM (top dose mostly 53.6 µM), inactives show at the highest dose activity, negative = inhibition, most hits filed as inhibitors; 3.5% of 310,000 active; AID 2546, 2010;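 also: Gal4-VP16 expression switched on by copper sulfate through the metallothionein promoter; potency is read from the fitted curve at half-maximal effect; nearly all actives have a fitted effect of over 50% in size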
FBPA coupling cs: qHTS Assay for Inhibitors of Fructose-1,6-bisphosphate Aldolase from Giardia Lamblia: Coupling assay counterscreen; coupling enzyme system counterscreen, AmpLite Red fluorescence; activity change, negative = inhibition, % at 58.2 µM, hits read low; 0.67% of 290,000 active; AID 2472, 2010; in the data active = activity change below about -30%
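Activity here indicates interference with the coupling reaction, not aldolase inhibition. Compounds at 57.5 uM final met coupling enzymes for 10 min at RT; substrate and AmpLite Red detection followed, with a 525/598 nm fluorescence read after 20 min.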
RORgamma inh: qHTS for inhibitors of ROR gamma transcriptional activity | 5.4% of 310,000 active | AID 2551, 2010 | Nuclear receptor ROR-gamma (Mus musculus), P51450 | Drosophila S2 Gal4-RORgamma UAS-luciferase reporter, 20 h | Potency, µM (series often up to 53.6 µM), for inactives: at the highest dose activity change, negative = inhibition, usual class: inhibitors; also: potency is read from the fitted curve at half-maximal effect; nearly all actives have a fitted effect of over 60% in size
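A Gal4/UAS one-hybrid system in insect cells: metallothionein-promoter Gal4–ROR gamma fusion plus Photinus luciferase reporter. Copper sulfate 700 uM final, 20 hr ambient incubation, luminescent detection after 10 min with reagent.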
GALK inhibitor: qHTS Assay for Inhibitors of Human Galactokinase (GALK); Purified GALK, Kinase-Glo residual ATP luminescence; Potency, µM (highest dose often 57.5 µM), for inactives: top-dose activity change, negative = inhibition, most hits filed as inhibitors; 0.007% of 270,000 active; AID 1868, 2009; also: potency is read from the fitted curve at half-maximal effect
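GALK at 5 nM final was combined with compound, 35 uM ATP and 100 uM galactose in HEPES pH8.0 with MgCl2 and DTT. The reaction ran one hour at room temperature before luminescent ATP detection.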
* hit, by the source's call; ? = inconclusive; . = no result shown; [ ] = dose if it differs, or a comment. Shown are actives, neighbours in structure and some others; about 5.9% of the full set was active somewhere. Unless noted, calls follow the shape of the dose curve; as a rule, active = well fitted curve in the direction sought with a large enough effect; inconclusive = small, poorly fitted or top-dose-only effect, or another doubt; inactive = no such curve, though single readings can be large; an effect the other way counts as inactive or inconclusive. % is scaled to controls: 0 for no effect and ±100 for the full control effect.

SMILES	TrxR1 substrate	rTrxR1 inhibitor	Gal4-VP16 FLuc	FBPA coupling cs	RORgamma inh	GALK inhibitor
CCOCCCN1CN(Cc2ccccc2)CNC1=S	2%	7%	3.5µM*	4	2.5µM*	-5%
Nc1nc2c(nc(N3CCCCC3)n2[C@@H]2O[C@H](CO)[C@@H](O)[C@H]2O)c(=O)[nH]1	2%	15%	4%	0	0%	.
COc1ccc2[nH]cc(C(=O)CN3CCN(C(=O)c4ccco4)CC3)c2c1	-9%	-35%	-3%	2	-18%	-2%
O=C1Cc2ccccc2C(=O)N1Nc1ccccc1	-7%	50µM*	.	.	.	.
Cc1ccccc1NC(=S)N1CCN(c2ccccc2Cl)CC1	4%[57.1 µM]	3%[57.1 µM]	7.1µM*	2	7.1µM*	0%
Cc1ccc(-c2noc(CNS(=O)(=O)c3ccc(F)cc3)n2)cc1	-4%	11%	.	.	.	.
CC1=CN2C(=N)/C(=C/c3ccc(Sc4ccc(Cl)cc4)o3)C(=O)N=C2S1	-5%	-6%	4.5µM*	0	?	-2%
O=C(NC1CCCCC1)C(c1cccnc1)N(C(=O)CCl)c1ccc(F)cc1 (configuration not stated)	13%	14µM*	?	0	11µM*	0%
CSc1cccc(NC(=S)Nc2cc(C)ccc2C)c1	0%	-6%	?	-1	11µM*	0%
CCN1CCN(C(=S)NC(=O)c2cccs2)CC1	6%	-10%	?	1	6.3µM*	-1%
CC[C@@]1(C(=O)OC)N[C@H](CN(C)C(=O)Nc2ccccc2)[C@@H]2C(=O)N(C)C(=O)[C@@H]21	6%	4%	.	.	.	.
COc1ccc(NC(=O)C2CCCN(S(=O)(=O)c3ccc4[nH]c(=O)ccc4c3)C2)cc1 (configuration not stated)	6%[57.1 µM]	20%[57.1 µM]	-9%	3	-19%	.
COc1cc(/C=N/NC(=S)NCc2ccccc2)ccc1OCC#N	10%	24%[57.1 µM]	?	1	10µM*	2%
OC1(c2ccc(Br)cc2)CCN(Cc2cccc(Br)c2)CC1	1%	7%	.	0	.	7%
Nc1nc(SCC(=O)Nc2ccc(Cl)cc2)[nH]c(=O)c1-c1ccccc1	10%	17%[57.1 µM]	5%	2	11%	-2%
COc1ccc(-c2n[nH]c(=S)n2N)c(OC)c1	-2%	?	4%	0	-14%	0%
CC(=O)OCC1OC(Oc2cc(OC(C)=O)c3c(=O)cc(-c4ccc(OC(C)=O)c(OC(C)=O)c4)oc3c2)C(OC(C)=O)C(OC(C)=O)C1OC(C)=O (configuration not stated)	.	.	16µM*	-9	25µM*	.
COc1ccc(/C=C/C(=O)OCC(=O)NCC2CCCO2)cc1 (configuration not stated)	-5%	-3%	2%	-1	20%	0%
COc1ccc(C2NC(=S)NC(C)=C2C(=O)N2CCOCC2)cc1 (configuration not stated)	4%	-28%	-1%	0	-16%	0%
S=C(Nc1ccc(Br)cc1)Nc1ccc2c(c1)OCCO2	-8%	-16%	?	2	18µM*	-4%
CCOc1ccc(Cc2n[nH]c(=S)n2Cc2ccccc2)cc1	3%	-12%	-21%	4	4.5µM*	-3%
CCNC(=S)N1N=C2c3ccccc3CCC2C1c1ccc(F)cc1 (configuration not stated)	2%[57.1 µM]	16%[57.1 µM]	?	-3	8.9µM*	0%
NS(=O)(=O)c1ccc(CCNC(=O)NC2(C(F)(F)F)Oc3ccccc3O2)cc1	-6%[57.1 µM]	-25%[57.1 µM]	?	-1	11µM*	-3%
Cc1ccc(OCC(=O)Nc2ccc(O)c(C(=O)O)c2)cc1C	132%	34%	?	15	-54%	-1%
C=C(C)COc1ccc(-c2nc(N)nc(C)c2Oc2ccccc2OC)c(O)c1	-4%[57.1 µM]	-3%[57.1 µM]	-5%	-2	23%	-2%
SMILES	TrxR1 substrate	rTrxR1 inhibitor	Gal4-VP16 FLuc	FBPA coupling cs	RORgamma inh	GALK inhibitor
Brc1ccc(-c2cn3c(n2)CCc2ccc4cccnc4c2-3)cc1	35%	12%	?	-31*	6%	2%
CC1=CC(=C(C#N)c2nc3ccccc3s2)C=C(C)N1c1ccc(F)cc1	-11%	-14%	-5%	-1	?	0%
COC(=O)Oc1ccc(/C=N/NC(=O)CN(c2ccccc2Cl)S(C)(=O)=O)cc1OC	16%[57.1 µM]	22%	0%	2	0.0089µM*	1%
Cc1cccc(-n2nc3c(c2NC(=O)CCCl)CSC3)c1	-5%	8%	6%	1	6%	7%
COc1cccc(CN2CC(C(=O)NCCc3ccc(C)o3)CCC2=O)c1 (configuration not stated)	7%	20µM*	0%	.	-12%	-5%
O=C(CCN1CCOCC1)N/N=C/c1cc([N+](=O)[O-])ccc1OC(F)F	5%[57.1 µM]	12%[57.1 µM]	-14%	-2	-1%	1%
O=C(COC(=O)/C=C/c1ccc(F)cc1)NCc1cccs1	-2%	11%	.	.	.	.
CC1CCCC(NC(=S)Nc2cccc(S(=O)(=O)N(C)C)c2)C1C (configuration not stated)	-7%	-22%	?	-1	13µM*	6%
C[C@H]1CN=C(N(C)C)N1CC1CCCC1	-6%	-3%	.	.	.	.
CC1C2CC(C/C2=N/NC(=O)c2cccs2)C1(C)C (configuration not stated)	4%	19%	2µM*	1	?	-2%
Fc1cc2[nH]c(=S)[nH]c2c(Br)c1N1CCSCC1	2%	-8%	13%	3	11µM*	0%
O=C(NC1CCCCC1)C1COc2ccccc2O1 (configuration not stated)	-3%	50µM*	.	.	.	.
Cc1ccc(-c2noc(CCCc3ccccc3)n2)cc1	2%	13%	-10%	3	0%	0%
Cc1nn(C)c2nc(NNC(=O)Nc3cc(Cl)nc(Cl)c3)cc(C(C)C)c12	.	.	16µM*	4	-18%	.
CCN(CC)c1ccc(/C=N\NC(N)=O)cc1	39%	-15%	8%	0	?	-1%
Cc1cccc(OCCN2CCOCC2)c1C	1%	-3%	.	1	.	-1%
O=C(C1CC(=O)N(C2CCCC2)C1)N1CCN(c2ccccc2)CC1 (configuration not stated)	8%	13%	4%	.	10%	-2%
CN1C(=O)C2ON(c3ccccc3)C(c3cccs3)C2C1=O (configuration not stated)	12%[57.1 µM]	5%[57.1 µM]	4%	0	13%	0%
C[C@H](NC(=O)c1[nH]cnc1C(=O)Nc1ccc(CNC(=O)OC(C)(C)C)cc1)C(=O)OC(C)(C)C	-17%	-7%	?	-6	8.9µM*	-1%

From PubChem BioAssay
